Screen size: about 370,000 compounds; about 2,100 (0.57%) were called active. The full list was thinned out, with actives kept by preference. Values without a mark were called inactive.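 The calls were made as follows: active = inhibition above mean plus 3 SD of compounds lying within the high and low control bounds (cut at about 19% in these data); inactive = the rest.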

The target in this experiment is Group 3 secretory phospholipase A2 (Homo sapiens) (UniProt Q9NZ20). Description: HGIII-sPLA2 enzyme inhibition – biochemical, QFRET, BODIPY PC-A2 liposome substrate, primary screen (AID 743126).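 Also: 0% = median of test compound wells and 100% = no enzyme DMSO wells.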 The following applies: QFRET BODIPY PC-A2 liposome hydrolysis, fluorescence; at 12.2 µM; hits give high values.
Chain of Group 3 secretory phospholipase A2 (Homo sapiens) (Q9NZ20 whole entry, looked up): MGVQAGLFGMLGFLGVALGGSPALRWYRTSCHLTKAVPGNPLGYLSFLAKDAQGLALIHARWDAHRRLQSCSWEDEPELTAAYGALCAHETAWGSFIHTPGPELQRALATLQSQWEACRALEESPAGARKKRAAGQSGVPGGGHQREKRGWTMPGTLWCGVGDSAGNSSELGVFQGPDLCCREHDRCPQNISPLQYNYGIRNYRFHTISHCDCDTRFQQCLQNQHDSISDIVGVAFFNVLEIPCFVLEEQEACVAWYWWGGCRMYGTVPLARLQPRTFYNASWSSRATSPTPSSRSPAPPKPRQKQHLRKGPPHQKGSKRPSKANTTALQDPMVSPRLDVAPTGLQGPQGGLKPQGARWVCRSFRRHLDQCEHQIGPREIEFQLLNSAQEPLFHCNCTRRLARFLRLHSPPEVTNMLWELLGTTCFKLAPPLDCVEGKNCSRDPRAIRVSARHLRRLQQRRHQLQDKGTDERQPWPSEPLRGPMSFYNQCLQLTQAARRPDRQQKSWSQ
What is called inhibition is the drop in the measured response relative to a control, in per cent. With `COc1ccccc1C(=O)CSc1nnc(-c2ccccn2)n1-c1ccccc1`, the inhibition is -16.8%. With `CC(C)(C)CC(=O)Nc1nc(C(N)Cc2ccc(C(F)(F)F)cc2)cs1` (stereo not given), the inhibition is 6.39%. To `C[C@@H](NC(=O)c1ccccc1OCC(=O)Nc1ccc(I)cc1)C(=O)N(C)Cc1ccccc1` belongs -8.83%; to `NC(Cc1ccccc1)c1csc(Nc2cc(Oc3ccccc3)ncn2)n1` (stereo not given), 30.9% (active). For the compound `Cc1c(Cl)cccc1NC(=S)NCc1ccc2c(c1)OCO2`, the inhibition was 19.5% (active). With `COc1cccc2c(C)c(C(=O)O)[nH]c12`, the inhibition was -1.9%. As for `O=C(CCCCCN1C(=O)C2C3C=CC(C3)C2C1=O)Nc1ccccc1` (stereo not given), the inhibition was -2.11%. For `CCOc1ccc(/C=N/NC(N)=S)cc1` the value was 19.5% (active); for `CSC1=NCCN1C(=O)Cc1cccc2ccccc12`, 7.18%; for `COc1ccc([C@H]2OC(=O)C[C@H]2C(=O)N2CCN(c3ccccc3F)CC2)cc1OC`, -0.35%. Turning to `CC(C)CNC(=S)NNC(=O)c1nn(C)cc1Cl`, the inhibition was 17.9%.

Regarding `O=C(NN=Cc1ccco1)C(=O)Nc1ccc(Cl)c([N+](=O)[O-])c1`, the inhibition is 3.31%. In the case of `Cc1cccc(-n2cnc(C(=O)NNC(=S)Nc3ccccc3)c2)n1`, the inhibition is 38.5% (active). To `CN(CCc1ccccc1)C(=O)Cn1nc(-c2ccccc2)ccc1=O` belongs 4.61%. To `O=C(NCCCc1ccccc1)[C@H](Cc1ccccc1)NC1(C(=O)NCCc2c[nH]c3ccccc23)CCC1` belongs -86.7%; to `O=C(NNC(=S)Nc1ccc(Br)cc1Cl)c1ccco1`, 26.4% (active); to `CC(C)(C)OC(=O)NCCc1ccccc1/C=C/S(=O)(=O)NCc1ccc(F)cc1`, -1.5%. Regarding `C=CCOc1ccc(/C=N/n2cncn2)cc1OC`, the inhibition was 2.27%. Take `COc1cccc2c1OCC1COc3c(c(=O)n(C)c(=O)n3C)C21` (stereo not given): the inhibition was 8%.

Turning to `CC(C)(C)NC(=O)Cn1c(SCC(=O)Nc2nccs2)nc2ccccc21`, the inhibition was 3.98%. Consider `Cc1ccc(C2=CCN(C)C(=O)N2c2ccc(Cl)cc2)cc1`, for which the inhibition is -5.31%.

Consider `FC(F)(F)c1cccc(Cn2ccc3ccc(-c4ccc5ccn(Cc6ccccc6)c5c4)cc32)c1`, for which the inhibition is -7.36%. `COC(=O)c1ccc(NC(=S)Nc2cccc(C)n2)cc1`: the inhibition is 7.29%. Take `Cc1ccc(NC(=O)Cc2cccc(F)c2)c(S(=O)(=O)N2CCOCC2)c1`: the inhibition was -2.31%.

`CCc1c(Nc2ccccc2C)nc(N)[nH]c1=O`: the inhibition was 8.22%.

Source of the values: PubChem BioAssay AID743126 (The Scripps Research Institute Molecular Screening Center, 2013).
